# Test results from PubChem BioAssay.
# Calls of active or inactive are those of the source. Unless noted, how the calls were made is not given here.
# Legend:
# [1] = tested on: Wnt5a (protein binding on small-molecule microarray); assay: Wnt5a binders on small-molecule microarray, primary screen, biophysical, 635/667 nm fluorescence (AID 1142); settings: 635 nm fluorescence, higher = more signal;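 further: fluorescence read at 667 nm with signal to noise per printed feature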
# [2] = cell viability in Huh7 cells, primary screen, cytotoxicity control for HCV replication inhibitor project, CellTiter-Glo luminescence, basal, 48 h (AID 1143); settings: Huh7 HCV replicon, higher = more signal, called active from +8 up or from −8 down;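 further: Huh7 hepatoma cells carrying a hepatitis C replication reporter with no stimulus; test concentration not given here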
# [3] = P. aeruginosa biofilm formation inhibitors, primary screen, PAO1 strain, BacTiter-Glo luminescence, LB-PBS (AID 1144); settings: 12 h, higher = more signal
# [4] = CREB reporter modulators without forskolin, primary screen, cell-based, PC12, CRE-LacZ reporter, unstimulated (AID 1145); settings: no forskolin, luminescence, 4.5 h, higher = more signal, called active from +8 up or from −8 down
# [5] = CREB reporter modulators under forskolin, primary screen, cell-based, PC12, CRE-LacZ reporter, forskolin-stimulated (AID 1146); settings: luminescence, 4.5 h, higher = more signal, called active from +8 up or from −8 down;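 further: PC12 cells with 6xCRE LacZ reporter stimulated by forskolin 10 µM; beta-galactosidase reporter signal reflecting CREB driven transcription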
# [6] = biological target: Streptavidin (Streptomyces avidinii) (UniProt P22629); assay: streptavidin binders on small-molecule microarray, primary screen, artefact control for SMM compound annotation, biophysical, 635/667 nm fluorescence (AID 1147); settings: streptavidin binding, higher = more signal;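 further: signal reflects streptavidin binding to arrayed compounds as a control protein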
# [7] = small-molecule binders of probe aInhba, primary screen, biochemical, small-molecule microarray, 635/667 nm fluorescence (AID 1148); settings: higher = more signal;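 further: score merges 667nm spot fluorescence with signal-to-noise for antibody binding to printed compounds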
# Torsin-1A (Homo sapiens) [8] = biological target: Torsin-1A (Homo sapiens) (UniProt O14656); assay: torsin A binders from cell lysate, primary screen, small-molecule microarray, wild-type, 635/667 nm (AID 1149); settings: COS7 hTOR1A-WT lysate, 635 nm fluorescence, higher = more signal
# Torsin-1A (Homo sapiens) [9] = biological target: Torsin-1A (Homo sapiens) (UniProt O14656); assay: small-molecule binders of mutant TOR1A in lysate, primary screen, cell lysate, small-molecule microarray, COS7 lysate, 635/667 nm fluorescence (AID 1150); settings: COS7 hTOR1A mutant lysate, 635 nm fluorescence, higher = more signal;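 further: score pools 667 nm emission and signal to noise measuring lysate protein binding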
# [10] = tested on: Sonic hedgehog protein (Shh); assay: small-molecule binders of Shh protein, primary screen, biochemical, small-molecule microarray, 635/667 nm fluorescence (AID 1151); settings: small-molecule microarray binding, 635 nm fluorescence; higher = more signal;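 further: Shh protein binding to compounds spotted on small-molecule microarray slides; score combines spot fluorescence intensity with signal-to-noise across triplicate slides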
# [11] = E. coli DRC41 culture turbidity changes, primary screen, E. coli filamentation inducer project, strain DRC41, OD650, 48 h (AID 1152);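 further: E. coli MC1000 strain DRC41 lacking acrAB efflux pump and sulA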; settings: E. coli DRC41 (acrAB sulA), higher = more signal, called active from +8 up or from −8 down
# [12] = small-molecule binders of probe aLefty1, primary screen, biochemical, small-molecule microarray, 635/667 nm fluorescence (AID 1153); settings: higher = more signal;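 further: score merges spot fluorescence with signal-to-noise ratio from the scanned slide images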
# [13] = PSAC antagonists in infected red cells, primary screen, cell-based, P. falciparum Indochina, OD700, 1 h (AID 1154); settings: P. falciparum Indochina infected RBC osmotic lysis, higher = more signal, called active from +8 up or from −8 down
# [14] = PSAC antagonists in infected red cells, primary screen, cell-based, P. falciparum Indochina, OD700, 2 h (AID 1155);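 further: lysis reports solute entry through the parasite surface anion channel PSAC; channel blockers reduce lysis of infected cells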; settings: P. falciparum Indochina infected erythrocytes, osmotic lysis OD700; higher = more signal, called active from +8 up or from −8 down
# [15] = osmotic lysis modulators in infected erythrocytes, primary screen, PSAC antagonist project, cell-based, P. falciparum Indochina, OD700, 3 h (AID 1156); settings: higher = more signal, called active from +8 up or from −8 down
# [16] = PSAC antagonists in infected red cells, primary screen, cell-based, P. falciparum Indochina, OD700, 18 h (AID 1157); settings: P. falciparum Indochina infected erythrocytes, osmotic lysis OD700, 18 h; higher = more signal, called active from +8 up or from −8 down
# [17] = modulators of S6 phosphorylation in cells, primary screen, cell-based, A549, cytoblot, luminescence, serum-stimulated (AID 1158); settings: A549 phospho-S6 cytoblot, 5 h, higher = more signal;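 further: serum-stimulated A549 lung adenocarcinoma cells; signal is phosphorylated S6 detected by cytoblot immunostaining with HRP secondary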
# [18] = biological target: NADPH oxidase 2 (Homo sapiens) (UniProt P04839); assay: NOX2-dependent H2O2 signal modulators, primary screen, NOX inhibitor project, cell-based, HEK293-NOX2, PMA-stimulated, Amplex Red fluorescence (AID 1159); settings: 45 min, higher = more signal, called active from +8 up or from −8 down; further: test concentration not given here
# [19] = biological target: NADPH oxidase 4 (Homo sapiens) (UniProt Q9NPH5); assay: NOX4-dependent H2O2 signal modulators, primary screen, NOX inhibitor project, cell-based, HEK293-NOX4, tetracycline-induced, Amplex Red fluorescence (AID 1160); settings: 45 min, higher = more signal, called active from +8 up or from −8 down
# [20] = biological target: NADPH oxidase 5 (Homo sapiens) (UniProt Q96PH1); assay: NOX5-dependent H2O2 signal modulators, primary screen, NOX inhibitor project, cell-based, HEK293-NOX5, Amplex Red fluorescence (AID 1161); settings: HEK293-NOX5, ionomycin, 45 min, higher = more signal
# Chain of NADPH oxidase 5 (Homo sapiens) (Q96PH1 whole entry, looked up): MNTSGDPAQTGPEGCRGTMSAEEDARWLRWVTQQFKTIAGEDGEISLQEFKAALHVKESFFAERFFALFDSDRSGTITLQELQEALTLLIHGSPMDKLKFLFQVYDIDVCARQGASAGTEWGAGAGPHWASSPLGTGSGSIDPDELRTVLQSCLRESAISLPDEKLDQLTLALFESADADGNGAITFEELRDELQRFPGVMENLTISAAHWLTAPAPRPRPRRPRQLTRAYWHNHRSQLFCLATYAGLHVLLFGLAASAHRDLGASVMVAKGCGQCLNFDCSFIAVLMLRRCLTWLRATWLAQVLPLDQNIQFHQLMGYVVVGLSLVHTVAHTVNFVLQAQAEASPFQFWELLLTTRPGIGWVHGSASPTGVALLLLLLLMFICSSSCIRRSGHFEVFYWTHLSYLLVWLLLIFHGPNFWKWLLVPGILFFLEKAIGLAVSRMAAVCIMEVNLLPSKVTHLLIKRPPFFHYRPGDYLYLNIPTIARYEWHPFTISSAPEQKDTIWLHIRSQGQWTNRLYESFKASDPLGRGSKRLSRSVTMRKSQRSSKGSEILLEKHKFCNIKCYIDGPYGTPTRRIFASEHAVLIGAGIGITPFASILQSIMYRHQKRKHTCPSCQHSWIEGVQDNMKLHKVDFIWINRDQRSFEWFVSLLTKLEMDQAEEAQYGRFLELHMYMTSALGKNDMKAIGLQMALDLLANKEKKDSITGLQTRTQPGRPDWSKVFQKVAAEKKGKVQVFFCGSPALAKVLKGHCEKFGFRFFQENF
# Chain of Torsin-1A (Homo sapiens) (O14656 whole entry, looked up): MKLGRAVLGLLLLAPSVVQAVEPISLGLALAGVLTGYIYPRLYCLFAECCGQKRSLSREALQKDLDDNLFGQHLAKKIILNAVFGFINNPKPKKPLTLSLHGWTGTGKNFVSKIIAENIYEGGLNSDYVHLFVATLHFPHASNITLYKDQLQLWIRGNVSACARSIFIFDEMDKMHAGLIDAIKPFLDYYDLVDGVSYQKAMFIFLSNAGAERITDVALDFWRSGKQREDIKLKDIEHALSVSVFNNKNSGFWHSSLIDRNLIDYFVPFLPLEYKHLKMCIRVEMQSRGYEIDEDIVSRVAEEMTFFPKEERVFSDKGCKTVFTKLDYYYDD
# Chain of NADPH oxidase 2 (Homo sapiens) (P04839 whole entry, looked up): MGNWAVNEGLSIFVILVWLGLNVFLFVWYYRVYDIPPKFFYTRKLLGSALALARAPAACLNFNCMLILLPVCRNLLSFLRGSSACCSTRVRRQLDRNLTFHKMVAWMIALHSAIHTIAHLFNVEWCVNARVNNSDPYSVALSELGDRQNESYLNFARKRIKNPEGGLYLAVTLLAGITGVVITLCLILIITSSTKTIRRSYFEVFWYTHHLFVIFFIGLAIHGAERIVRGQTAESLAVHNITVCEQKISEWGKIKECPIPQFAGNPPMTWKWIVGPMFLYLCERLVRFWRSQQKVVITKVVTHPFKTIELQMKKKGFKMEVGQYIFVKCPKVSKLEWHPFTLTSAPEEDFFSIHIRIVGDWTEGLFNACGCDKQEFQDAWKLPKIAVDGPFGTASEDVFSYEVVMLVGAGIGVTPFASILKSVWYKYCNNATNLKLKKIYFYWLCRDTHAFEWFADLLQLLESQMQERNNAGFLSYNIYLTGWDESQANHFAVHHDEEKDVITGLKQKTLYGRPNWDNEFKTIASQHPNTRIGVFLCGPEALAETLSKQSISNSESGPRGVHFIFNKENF
# Chain of NADPH oxidase 4 (Homo sapiens) (Q9NPH5 whole entry, looked up): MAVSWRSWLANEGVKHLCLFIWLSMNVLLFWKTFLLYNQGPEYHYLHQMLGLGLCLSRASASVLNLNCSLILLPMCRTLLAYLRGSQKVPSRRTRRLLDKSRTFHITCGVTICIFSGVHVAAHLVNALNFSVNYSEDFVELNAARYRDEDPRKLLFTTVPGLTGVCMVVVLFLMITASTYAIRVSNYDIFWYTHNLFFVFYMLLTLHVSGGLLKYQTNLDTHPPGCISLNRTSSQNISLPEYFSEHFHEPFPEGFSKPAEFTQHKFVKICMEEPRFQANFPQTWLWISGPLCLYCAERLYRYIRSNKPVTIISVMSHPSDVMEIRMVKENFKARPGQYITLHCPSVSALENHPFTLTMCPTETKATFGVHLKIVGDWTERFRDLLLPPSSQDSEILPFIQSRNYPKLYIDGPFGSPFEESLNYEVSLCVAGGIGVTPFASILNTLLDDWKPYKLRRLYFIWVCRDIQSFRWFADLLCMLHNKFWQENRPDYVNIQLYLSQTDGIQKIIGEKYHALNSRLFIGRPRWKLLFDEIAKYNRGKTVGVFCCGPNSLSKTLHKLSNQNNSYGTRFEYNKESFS
# Chain of Streptavidin (Streptomyces avidinii) (P22629 whole entry, looked up): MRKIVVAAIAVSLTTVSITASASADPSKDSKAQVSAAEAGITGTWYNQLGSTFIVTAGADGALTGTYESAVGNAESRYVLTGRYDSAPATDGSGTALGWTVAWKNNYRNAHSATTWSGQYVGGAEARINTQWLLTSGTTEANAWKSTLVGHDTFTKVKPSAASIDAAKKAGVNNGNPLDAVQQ
SMILES,composite z-score [1],z-score [2],z-score [3],z-score [4],z-score [5],composite z-score [6],composite z-score [7],composite z-score (Torsin-1A (Homo sapiens) [8]),composite z-score (Torsin-1A (Homo sapiens) [9]),composite z-score [10],z-score [11],composite z-score [12],z-score [13],z-score [14],z-score [15],z-score [16],z-score [17],z-score [18],z-score [19],z-score [20]
C=CCOC(=O)[C@H]1[C@@H]2C(=O)O[C@@H](c3ccccc3)[C@@H](c3ccccc3)N2[C@@H](c2ccc(OCCOC(=O)[C@@H]3C[C@@H]4C(=O)N[C@@H](CCCCNC(C)=O)C(=O)N4[C@@H]3c3ccc(O)cc3)cc2)[C@]12C(=O)Nc1ccccc12,0.39,-0.0424 (inactive),-0.122 (inactive),-0.126 (inactive),-0.464 (inactive),-0.0038,0.095,0.665,0.505,2.05,-0.226 (inactive),0.379,3.21 (inactive),1.61 (inactive),4.15 (inactive),0.841 (inactive),-0.0842,1.56 (inactive),0.962 (inactive),0.576
COC(=O)[C@@]1(Cc2ccccc2)[C@H]2c3cc(C(=O)N4CCCC4)n(Cc4ccc(S(C)(=O)=O)cc4)c3C[C@H]2CN1C(=O)c1ccccc1,-0.0831,-1.22 (inactive),0.779 (inactive),0.959 (inactive),0.266 (inactive),2.21,0.401,0.758,0.81,-0.344,-0.94 (inactive),0.198,1.98 (inactive),0.238 (inactive),0.716 (inactive),0.742 (inactive),-0.121,0.613 (inactive),-1.16 (inactive),-1.9
O=C1C2C=CC(C(O)CCc3ccccc3)N(Nc3ccccc3F)C2C(=O)N1c1ccccc1 (stereo not given),0.43,-0.381 (inactive),-0.315 (inactive),-0.331 (inactive),0.654 (inactive),0.787,0.131,0.204,0.538,0.366,-0.383 (inactive),-0.322,1.87 (inactive),1.15 (inactive),0.517 (inactive),0.807 (inactive),-0.638,0.236 (inactive),-0.452 (inactive),-0.449
O=C1N(Cc2ccccc2)c2ccccc2[C@@H]2OC(c3ccc(OCCCO)cc3)=N[C@]12CCS(=O)(=O)c1ccccc1,0.443,-2.24 (inactive),-0.19 (inactive),3.13 (inactive),-0.406 (inactive),0.209,-0.0719,0.216,0.726,0.695,-0.355 (inactive),0.387,24.7 (active),13.3 (active),1.79 (inactive),1.57 (inactive),0.0582,0.22 (inactive),1.32 (inactive),1.96
C=CC(=C)[C@H]1Oc2ccccc2S(=O)(=O)N2CCC[C@@H]12,0.0964,-4.18 (inactive),1.16 (inactive),0.483 (inactive),0.133 (inactive),0.331,-0.0332,-1.02,-1.06,0.0906,-0.829 (inactive),0.131,4.63 (inactive),0.751 (inactive),-0.309 (inactive),0.01 (inactive),0.0928,-0.0944 (inactive),-1.04 (inactive),-1.38
COC(=O)[C@@]1(Cc2ccc(F)cc2)[C@H]2c3cc(C(=O)N4CCCC4)n(CCCNc4ncc(C(F)(F)F)cc4Cl)c3C[C@H]2CN1C(=O)c1ccccc1,-0.026,-1.89 (inactive),-0.0456 (inactive),1.74 (inactive),-0.152 (inactive),0.919,0.656,-0.107,-0.0136,-0.516,-2.31 (inactive),0.4,1.58 (inactive),0.852 (inactive),1.01 (inactive),0.863 (inactive),-0.626,-0.299 (inactive),-2.23 (inactive),-0.307
CC1(C)C2C=C(C(O)C3C=CC4C(=O)NC(=O)C4N3Nc3ccc(Cl)cc3Cl)C[C@@H]1C2 (stereo not given in full),0.696,-2.39 (inactive),-0.418 (inactive),1.19 (inactive),-0.0073 (inactive),0.961,0.0236,-0.0995,1.09,-0.193,-4.41 (inactive),0.265,3.33 (inactive),0.916 (inactive),-2.43 (inactive),1.19 (inactive),-1.38,-0.197 (inactive),-5.57 (inactive),-3.46
O=C1NC(=O)C2C1C=CC(C(O)c1cc(C(F)(F)F)cc(C(F)(F)F)c1)N2Nc1ccccn1 (stereo not given),-0.102,0.804 (inactive),-0.162 (inactive),0.0501 (inactive),0.403 (inactive),0.0086,-0.0059,-0.138,0.237,0.87,-1.87 (inactive),0.127,0.499 (inactive),0.701 (inactive),-0.0477 (inactive),0.827 (inactive),-0.822,-1.17 (inactive),-1.72 (inactive),-2.4
CCCCC(CC)C(O)C1C=CC2C(=O)N(Cc3ccccc3)C(=O)C2N1n1cnnc1 (stereo not given),-0.205,-0.114 (inactive),0.999 (inactive),0.127 (inactive),0.408 (inactive),0.124,-0.166,0.17,0.606,-0.405,-1.5 (inactive),0.0903,0.218 (inactive),0.0653 (inactive),0.604 (inactive),0.411 (inactive),-0.908,-0.132 (inactive),-0.476 (inactive),-0.99
